The nature of assay [1]: binders of probe aFSTL3 on microarray, primary screen, stem cell growth factor project, biochemical, small-molecule microarray, fluorescence 635/667 (AID 1064).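 Note: measures binding of the biotinylated anti-FSTL3 antibody to printed compounds.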 The conditions noted are these: higher = more signal.
The nature of assay [2]: binders from COS7 lysate, DM2A8 probe, primary screen, torsin A project, cell lysate, small-molecule microarray, fluorescence 635/667 (AID 1065). The conditions noted are these: higher = more signal, COS7 lysate expressing mutant human TOR1A.
A short description of assay [3]: binders of probe aFGF2 on microarray, primary screen, stem cell growth factor project, biochemical, small-molecule microarray, fluorescence 635/667 (AID 1067).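 Note: measures binding of biotinylated aFGF2 protein to printed compounds on slides; z-score merges feature fluorescence and signal-to-noise across triplicate slides.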 The settings on record: higher = more signal.
The nature of assay [4]: binders of probe aFGF10 on microarray, primary screen, stem cell growth factor project, biochemical, small-molecule microarray, fluorescence 635/667 (AID 1071).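 Note: score merges 667 nm spot intensity and signal to noise from triplicate slides.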 The settings on record: higher = more signal.
In assay [5] the target is Neurogenic locus notch homolog protein 2 (Homo sapiens) (UniProt Q04721). The assay can be described thus: Notch2 binders on small-molecule microarrays, primary screen, biochemical, small-molecule microarray, 635 nm fluorescence, stem cell growth factors (AID 1073). The conditions noted are these: Notch2 binding, higher = more signal.
Chain of Neurogenic locus notch homolog protein 2 (Homo sapiens) (Q04721 whole entry, looked up, canonical isoform): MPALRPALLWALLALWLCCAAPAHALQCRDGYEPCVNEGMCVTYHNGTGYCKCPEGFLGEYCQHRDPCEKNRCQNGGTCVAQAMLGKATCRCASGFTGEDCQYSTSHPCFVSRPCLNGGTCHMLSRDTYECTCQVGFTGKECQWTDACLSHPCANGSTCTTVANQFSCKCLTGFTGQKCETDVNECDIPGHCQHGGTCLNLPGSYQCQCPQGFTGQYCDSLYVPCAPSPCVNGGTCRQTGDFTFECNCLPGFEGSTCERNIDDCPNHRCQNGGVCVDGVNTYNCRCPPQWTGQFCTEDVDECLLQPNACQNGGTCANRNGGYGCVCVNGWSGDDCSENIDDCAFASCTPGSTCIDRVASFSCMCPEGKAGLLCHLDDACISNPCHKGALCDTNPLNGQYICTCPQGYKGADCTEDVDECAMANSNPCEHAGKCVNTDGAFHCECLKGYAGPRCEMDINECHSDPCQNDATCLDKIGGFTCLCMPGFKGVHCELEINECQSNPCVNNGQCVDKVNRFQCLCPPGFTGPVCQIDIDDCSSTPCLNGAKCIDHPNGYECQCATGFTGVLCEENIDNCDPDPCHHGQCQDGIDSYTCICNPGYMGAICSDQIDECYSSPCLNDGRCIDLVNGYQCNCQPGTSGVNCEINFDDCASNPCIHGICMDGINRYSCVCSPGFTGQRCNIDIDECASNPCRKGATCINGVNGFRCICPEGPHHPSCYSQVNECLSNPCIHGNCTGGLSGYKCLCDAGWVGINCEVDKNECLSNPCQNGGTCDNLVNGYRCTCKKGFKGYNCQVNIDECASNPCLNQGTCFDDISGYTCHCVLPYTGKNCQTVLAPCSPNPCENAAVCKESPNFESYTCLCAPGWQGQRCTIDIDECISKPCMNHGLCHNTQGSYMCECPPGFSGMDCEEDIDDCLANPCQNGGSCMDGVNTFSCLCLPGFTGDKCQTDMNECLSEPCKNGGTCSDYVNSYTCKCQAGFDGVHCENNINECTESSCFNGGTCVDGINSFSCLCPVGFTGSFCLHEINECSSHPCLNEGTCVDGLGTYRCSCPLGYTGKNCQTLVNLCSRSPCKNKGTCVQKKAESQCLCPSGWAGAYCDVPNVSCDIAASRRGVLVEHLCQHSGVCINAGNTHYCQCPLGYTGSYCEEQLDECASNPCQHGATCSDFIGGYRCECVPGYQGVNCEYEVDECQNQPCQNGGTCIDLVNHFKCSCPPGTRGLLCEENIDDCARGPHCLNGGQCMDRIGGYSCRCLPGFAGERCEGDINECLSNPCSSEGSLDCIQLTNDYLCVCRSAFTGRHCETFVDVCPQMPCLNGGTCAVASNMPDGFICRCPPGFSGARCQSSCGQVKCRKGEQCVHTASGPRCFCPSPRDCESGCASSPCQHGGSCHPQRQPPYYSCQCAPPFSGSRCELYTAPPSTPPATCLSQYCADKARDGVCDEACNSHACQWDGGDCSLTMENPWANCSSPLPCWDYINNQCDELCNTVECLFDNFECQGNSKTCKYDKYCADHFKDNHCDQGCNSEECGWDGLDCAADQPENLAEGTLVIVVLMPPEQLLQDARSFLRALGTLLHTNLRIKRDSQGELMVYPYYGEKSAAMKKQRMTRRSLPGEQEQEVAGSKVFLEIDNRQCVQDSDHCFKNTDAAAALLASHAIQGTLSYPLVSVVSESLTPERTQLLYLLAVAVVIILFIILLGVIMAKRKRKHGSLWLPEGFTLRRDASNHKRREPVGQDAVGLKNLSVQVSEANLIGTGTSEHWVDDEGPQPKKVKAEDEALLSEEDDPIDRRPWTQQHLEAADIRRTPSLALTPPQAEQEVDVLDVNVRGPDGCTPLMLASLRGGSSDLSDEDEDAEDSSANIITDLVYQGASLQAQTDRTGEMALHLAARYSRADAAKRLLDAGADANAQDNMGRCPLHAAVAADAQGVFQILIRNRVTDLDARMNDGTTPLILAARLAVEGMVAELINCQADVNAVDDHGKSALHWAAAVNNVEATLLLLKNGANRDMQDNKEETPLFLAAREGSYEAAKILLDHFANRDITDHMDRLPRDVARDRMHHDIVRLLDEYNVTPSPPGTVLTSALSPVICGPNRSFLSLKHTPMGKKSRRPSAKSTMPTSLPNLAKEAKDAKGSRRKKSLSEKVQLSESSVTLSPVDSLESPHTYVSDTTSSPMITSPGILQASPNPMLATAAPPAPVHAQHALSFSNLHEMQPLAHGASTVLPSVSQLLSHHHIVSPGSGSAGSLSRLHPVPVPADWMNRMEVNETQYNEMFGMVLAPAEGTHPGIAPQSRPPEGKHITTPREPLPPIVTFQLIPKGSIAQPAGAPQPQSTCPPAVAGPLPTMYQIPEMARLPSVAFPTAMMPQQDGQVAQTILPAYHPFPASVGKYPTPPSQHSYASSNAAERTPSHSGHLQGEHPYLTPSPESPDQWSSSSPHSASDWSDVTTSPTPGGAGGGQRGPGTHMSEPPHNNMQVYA
Assay [6] concerns the target Pro-neuregulin-1, membrane-bound isoform (Homo sapiens) (UniProt Q02297). In words: NRG1 binders on small-molecule microarrays, primary screen, psychiatric disease protein project, biochemical, small-molecule microarray, fluorescence 635/667 (AID 1075).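 Note: score combines 667 nm spot fluorescence with signal to noise.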 The conditions noted are these: NRG1 binding, 635 nm fluorescence, higher = more signal.
Assay [7] deals with Neuregulin-1 EGF-like domain. The assay can be described thus: binders of neuregulin-1 EGF-like domain, primary screen, biochemical, small-molecule microarray, 635 nm fluorescence (AID 1081).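 Note: binding of the protein to compounds printed on small-molecule microarray slides.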 The conditions noted are these: small-molecule microarray binding, higher = more signal.
Assay [8] in a line: FRG1 promoter luciferase signal modulators, primary screen, FRG1 inhibition for FSHD, cell-based, C2C12 myotubes, firefly/Renilla luciferase, luminescence (AID 1084). The settings on record: higher = more signal, called active from +8 up or from −8 down.
Assay [9] is described as follows: binders of probe aFST on microarray, primary screen, stem cell growth factor project, biochemical, small-molecule microarray, fluorescence 635/667 (AID 1086).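 Note: score merges 667 nm fluorescence with signal-to-noise of each printed compound spot.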 The settings on record: higher = more signal.
Assay [10] can be described thus: binders of probe aHhip on microarray, primary screen, stem cell growth factor project, biochemical, small-molecule microarray, fluorescence 635/667 (AID 1087).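 Note: score merges spot fluorescence at 667nm with spot signal to noise ratio.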 The conditions noted are these: higher = more signal.
The test system of assay [11] is PRMT1 (protein arginine N-methyltransferase 1). The assay can be described thus: PRMT1 binders on small-molecule microarrays, primary screen, biochemical, small-molecule microarray, 635 nm fluorescence (AID 1088).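 Note: binding of Prmt1 protein to compounds spotted on small-molecule microarray slides.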 The conditions noted are these: small-molecule microarray binding, higher = more signal.
Assay [12] in a line: yeast growth modulation, basal conditions, primary screen, YJM789 clinical isolate, OD600, 24 h (AID 1089).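 Note: growth of clinical yeast isolate S. cerevisiae YJM 789 seeded 1000 cells per well; test concentration not given here.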 The conditions noted are these: S. cerevisiae YJM789 growth, higher = more signal, called active from +8 up or from −8 down.
The nature of assay [13]: fission yeast growth modulation, primary screen, strain 972, OD600, 24 h, no modulator (AID 1090).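 Note: basal condition with compound alone and no growth modifier present; test concentration not given here.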 The settings on record: S. pombe 972 growth, higher = more signal, called active from +8 up or from −8 down.
A short description of assay [14]: S. cerevisiae growth modulation with rapamycin, primary screen, strain BY4716, OD600, 96 h (AID 1091). Note: test concentration not given here. The settings on record: higher = more signal, called active from +8 up or from −8 down.
For assay [15], the target named is Torsin-1A-interacting protein 2 (Homo sapiens) (UniProt Q8NFQ8). The assay can be described thus: LULL1 binders on small-molecule microarray, primary screen, cell lysate, human LULL1 lysate, 635/667 nm fluorescence (AID 1092).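 Note: probe is lysate of COS7 cells overexpressing human LULL1; score merges per-feature 667 nm fluorescence with signal-to-noise.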 The settings on record: hLULL1 lysate binding, 635 nm fluorescence, higher = more signal.
Chain of Torsin-1A-interacting protein 2 (Homo sapiens) (Q8NFQ8 whole entry, looked up): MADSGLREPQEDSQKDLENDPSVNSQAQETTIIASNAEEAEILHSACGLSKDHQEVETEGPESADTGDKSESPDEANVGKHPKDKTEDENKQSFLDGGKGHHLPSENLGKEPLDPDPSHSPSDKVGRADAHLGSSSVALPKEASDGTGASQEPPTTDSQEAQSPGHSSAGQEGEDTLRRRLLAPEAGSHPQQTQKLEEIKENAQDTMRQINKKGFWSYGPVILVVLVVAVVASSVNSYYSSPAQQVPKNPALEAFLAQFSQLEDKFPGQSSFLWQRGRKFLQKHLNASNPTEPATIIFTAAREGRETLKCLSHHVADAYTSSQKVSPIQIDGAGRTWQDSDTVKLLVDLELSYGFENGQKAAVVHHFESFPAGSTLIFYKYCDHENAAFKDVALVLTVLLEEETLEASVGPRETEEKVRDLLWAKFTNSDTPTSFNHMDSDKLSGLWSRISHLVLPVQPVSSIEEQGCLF
Assay [16] can be described thus: E. coli growth modulation, two-sided OD650, primary screen, E. coli filamentation project, strain DRC41, 24 h (AID 1093).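 Note: MC1000 strain lacking acrAB efflux and sulA so SOS filamentation is blocked; test concentration not given here.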 The settings on record: OD650, 24 h, higher = more signal, called active from +8 up or from −8 down.
A short description of assay [17]: small-molecule microarray binders of probe aLefty2, primary screen, biochemical, biotinylated probe, 635/667 nm fluorescence (AID 1094).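 Note: score merges spot fluorescence near 667 nm with spot signal-to-noise ratio.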 The conditions noted are these: higher = more signal.
The test system of assay [18] is Noggin (protein binding on small-molecule microarray). In words: Noggin binders on small-molecule microarray, primary screen, biochemical, 635/667 nm fluorescence (AID 1095).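 Note: score merges 667 nm feature fluorescence with signal to noise over triplicate slides.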 The settings on record: 635 nm fluorescence, higher = more signal.
In assay [19] the target is Neurogenic locus notch homolog protein 3 (Homo sapiens) (UniProt Q9UM47). The assay can be described thus: NOTCH3 binders on small-molecule microarray, primary screen, biochemical, 635/667 nm fluorescence (AID 1096). The settings on record: NOTCH3 binding, 635 nm fluorescence, higher = more signal.
Assay [20] can be described thus: small-molecule microarray binders of probe aEGFR, primary screen, biochemical, biotinylated probe, 635/667 nm fluorescence (AID 1097).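 Note: probe is a biotinylated anti-EGFR antibody binding compounds printed on slides; score combines fluorescence near 667 nm and signal to noise of each spot.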 The settings on record: higher = more signal.

The results in this text go back to PubChem BioAssay.

The source made the active and inactive calls.

Chain of Pro-neuregulin-1, membrane-bound isoform (Homo sapiens) (Q02297 whole entry, looked up, the tested form may be a part, canonical isoform): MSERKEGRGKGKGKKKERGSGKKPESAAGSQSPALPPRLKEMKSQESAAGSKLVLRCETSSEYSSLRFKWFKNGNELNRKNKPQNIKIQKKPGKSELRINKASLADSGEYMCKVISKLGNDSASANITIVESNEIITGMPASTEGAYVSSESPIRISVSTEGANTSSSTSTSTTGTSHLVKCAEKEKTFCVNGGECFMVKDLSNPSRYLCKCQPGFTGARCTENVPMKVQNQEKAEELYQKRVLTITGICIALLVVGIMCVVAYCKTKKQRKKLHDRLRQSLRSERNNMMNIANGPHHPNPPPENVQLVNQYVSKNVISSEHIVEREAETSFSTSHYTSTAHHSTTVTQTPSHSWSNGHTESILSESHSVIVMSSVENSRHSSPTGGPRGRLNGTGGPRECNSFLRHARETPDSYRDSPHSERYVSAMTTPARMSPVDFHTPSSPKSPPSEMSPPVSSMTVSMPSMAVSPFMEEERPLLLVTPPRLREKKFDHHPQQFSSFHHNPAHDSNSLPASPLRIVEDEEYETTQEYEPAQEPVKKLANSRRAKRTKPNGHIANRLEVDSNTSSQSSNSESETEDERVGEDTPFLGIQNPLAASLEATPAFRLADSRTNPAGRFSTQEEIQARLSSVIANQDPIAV

For the compound `NC(=O)[C@@]1(Cc2ccccc2)COC(c2ccc(OCCCO)cc2)=N1`, the composite z-score in assay [1] is 0.634; in assay [2] it was 0.758; in [3] it was -0.0594; in [4] it was -0.281; in assay [5], 0.29; in assay [6], 1.37. Also, the composite z-score in [7] is 1.16; in assay [9], 0.252; in assay [10], -0.0684; in assay [11], -0.57; in assay [15], 3.05; in assay [17] it was -0.0736. Also, the composite z-score in [18] was -0.555; in assay [19], -0.537; in assay [20], -0.136. Besides, the z-score in [8] is 1.47 (inactive); in assay [12], 1.2 (inactive); in assay [13], 0.196 (inactive); in assay [14], 1.19 (inactive); in assay [16] it was 1.05 (inactive).
As for `C=CCNC(=O)[C@@H]1[C@H]2C(=O)O[C@H](c3ccccc3)[C@H](c3ccccc3)N2[C@H](c2ccccc2OCCO)[C@@]12C(=O)Nc1ccc(C#CCC(C(=O)OC)C(=O)OC)cc12`, the composite z-score is -0.44 in assay [1]; 0.491 in assay [2]; -0.116 in assay [3]; 0.422 in assay [4]; 0.894 in assay [5]; 1.39 in assay [6]. The composite z-score in assay [7] was 1.28; in assay [9], -0.437; in assay [10], -0.347; in assay [11] it was 1.45; in assay [15] it was 1.77; in [17], -0.366. Moreover, the composite z-score was 0.0639 in [18], 1.07 in [19] and -0.24 in assay [20]. Also, the z-score in [8] was 1.1 (inactive); in assay [12], 1.13 (inactive); in assay [13], 1.19 (inactive); in [14] it was 3.72 (inactive); in assay [16], -0.736 (inactive).
As to `COCCOC(=O)N1C(=O)[C@@]2(c3ccccc31)[C@H](C(=O)NC[C@H](O)c1ccccc1)[C@H]1C(=O)O[C@H](c3ccccc3)[C@H](c3ccccc3)N1[C@@H]2c1ccc(O)cc1`, the composite z-score was -0.19 in assay [1]; 0.23 in assay [2]; 0.0017 in assay [3]; 0.941 in [4]; 1.55 in assay [5]; 0.57 in assay [6]. In addition, the composite z-score in assay [7] is 1.25; in assay [9], 0.839; in assay [10], 0.689; in assay [11] it was 1.53; in [15], 3.01; in [17] it was -0.109. For the same compound, the composite z-score was determined as 0.915 in assay [18], 1.05 in assay [19] and 0.569 in assay [20]. Moreover, the z-score was -0.677 (inactive) in assay [8]; 0.787 (inactive) in assay [12]; 0.259 (inactive) in assay [13]; 2.83 (inactive) in [14]; 1.14 (inactive) in assay [16].
Take `CCCCCN1CC=CC23O[C@@H]4C=CCCOC(=O)C4[C@H]2C(=O)N(CCCCCCO)[C@@H]3C1=O` (stereo not given in full): the composite z-score in assay [1] was 0.0199; in [2], -0.336; in assay [3], -0.169; in assay [4] it was 0.0401; in [5] it was -0.812; in [6] it was 1.98. Also, the composite z-score in assay [7] is 0.99; in assay [9], -0.658; in [10], -0.0994; in assay [11] it was 0.812; in assay [15], 3.49; in [17], -0.423. Also, the composite z-score in assay [18] is -0.362; in assay [19], -0.135; in [20], -0.282. The z-score in [8] was -0.457 (inactive); in assay [12], -0.0966 (inactive); in [13] it was -0.0045 (inactive); in assay [14], -0.0168 (inactive); in [16], 0.313 (inactive).
In the case of `[N-]=[N+]=NCc1ccccc1[C@@H]1OC(c2ccc(OCCCO)cc2)=N[C@]1(CCS(=O)(=O)c1ccccc1)C(=O)O`, the composite z-score in assay [1] was 0.561; in assay [2], -0.0845; in assay [3], 0.0116; in assay [4] it was 0.396; in assay [5], 0.797; in assay [6], 1.92. Besides, the composite z-score is 0.733 in assay [7]; 0.641 in assay [9]; -0.0994 in assay [10]; 0.627 in assay [11]; 3.31 in assay [15]; 0.17 in assay [17]. The composite z-score in assay [18] is -0.823; in assay [19], 0.123; in assay [20], -0.0535. For the same compound, the z-score is 5.28 (inactive) in assay [8]; 0.302 (inactive) in assay [12]; 0.76 (inactive) in [13]; 0.248 (inactive) in assay [14]; 0.177 (inactive) in [16].
